Screening data from PubChem.
PDI inh – inhibitors of human PDI, primary screen, biochemical, turbidity, single point, plate reader | Protein disulfide-isomerase (Homo sapiens), P07237 | PDI insulin aggregation turbidity, A650, 90 min | inhibition, % at 10 µM | 0.052% of 350,000 active;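 active = mean inhibition across replicates of 30% or more, whatever share of single replicates reach that level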
ERp5 block – inhibitors of ERp5-driven insulin aggregation, primary screen, biochemical, turbidity, absorbance 650 nm, single point. Protein disulfide-isomerase A6 (Homo sapiens), Q15084. 90 min. inhibition, % at 9.99 µM. 0.05% of 350,000 active;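 active = mean replicate inhibition above about 25%, with every replicate also reaching it, limit read from the data, passing the limit was not always enough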
PglD DTNB – C. jejuni PglD acetyltransferase inhibitors, primary screen, biochemical, DTNB colorimetric, single point | UDP-N-acetylbacillosamine N-acetyltransferase PglD (Campylobacter jejuni) | purified PglD enzyme, DTNB colorimetric CoA detection | inhibition, % at 12.5 µM | 0.098% of 360,000 active | AID 602405, 2012; in the data active = inhibition above about 16%, passing the limit was not always enough
ARNT TACC3 PPI – disruptors of ARNT/TACC3 protein interaction, primary screen, biochemical, AlphaScreen, single concentration | Transforming acidic coiled-coil-containing protein 3 (Homo sapiens), Q9Y6A5 | AlphaScreen His-ARNT PAS-B/GST-TACC3 binding, luminescence; TACC3 fragment carries E629A point mutation | inhibition, % at 9.99 µM | 0.66% of 390,000 active | AID 623870, 2012;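 active = mean inhibition of replicates at least 50% and at least half of replicates each reaching 50%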;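 also: 0% = complete ARNT plus TACC3 wells and 100% = ARNT alone without TACC3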
NRP1-CendR mod – modulators of CendR peptide binding to NRP-1, primary screen, biochemical, fluorescence polarization, uHTS; Neuropilin-1 (Homo sapiens), O14786; FAM-RPARPAR peptide binding to NRP-1; inhibition, % at 25 µM; 0.85% of 360,000 active;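 active = inhibition or corrected inhibition above about 18%, plus a signal ratio from 0.5 to 1.5, limit read from the data, passing the limit was not always enough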
ALR inh – inhibitors of human ALR sulfhydryl oxidase, primary screen, biochemical, H2O2 detection, HRP-luminol luminescence, single point; 3.8% of 290,000 active; purified ALR, DTT oxidation; AID 485317, 2010; inhibition, % (test concentration not listed); FAD-linked sulfhydryl oxidase ALR (Homo sapiens), P55789;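 active = mean replicate inhibition above about 79%, with every replicate also reaching it, limit read from the data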
Target sequence (P55789 whole entry, looked up): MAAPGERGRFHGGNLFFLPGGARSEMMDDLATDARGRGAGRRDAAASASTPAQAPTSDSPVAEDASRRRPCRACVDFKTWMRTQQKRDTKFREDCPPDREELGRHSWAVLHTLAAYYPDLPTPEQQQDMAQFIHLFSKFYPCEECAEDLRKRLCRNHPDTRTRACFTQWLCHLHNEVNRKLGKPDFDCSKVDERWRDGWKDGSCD
* hit, by the source's call; x = not tested or not shown. This is one part of a sample in which hits are shown more often than they occur.

SMILES	PDI inh	ERp5 block	PglD DTNB	ARNT TACC3 PPI	NRP1-CendR mod	ALR inh
CCN(CC)CCCn1c2c(c(SCC(=O)Nc3ccc4c(c3)OCCO4)nc1=O)CCC2	-1	2	1	x	4	98*
Cc1cc(C)n2cc(CSc3nc4ccccc4[nH]3)nc2n1	-3	x	x	-2	6	99*
COc1cccc(-n2c(C)n[nH]c2=O)c1	-4	x	4	-6	-3	-2
CCCCC(c1nnnn1CC1CCCO1)N1CCN(c2nc3ccccc3s2)CC1 (stereo unspecified)	-10	x	-1	3	18*	x
C=CCn1c(Cc2csc(N)n2)nnc1SCC(=O)OCC	14	-1	x	46*	10	-1
Cc1ccccc1S(=O)(=O)NC1OC(=O)C(Oc2ccccc2)=C1Br (stereo unspecified)	4	4	x	43	-18	95*
CN(C)NC(=S)Nc1ccc2nc(-c3ccccn3)c(-c3ccccn3)nc2c1	12	x	2	73*	17	x
O=C(NN=C1CCCC1)c1n[nH]c2c1CCCC2	10	6	x	x	-11	99*
O=C(C[C@@H]1CC[C@H](NC(=O)C2CC2)[C@@H](CO)O1)Nc1nccs1	x	0	10	16	x	x
CC(Sc1nnc(N)s1)C(=O)Nc1ccc2c(c1)OCO2 (stereo unspecified)	-8	-4	1	1	-4	x
CCN1CCN(c2ncc(C(=O)Nc3cc(Cl)c(OC)cc3OC)c3ccccc23)CC1	16	x	x	-6	-17	x
COc1cc(/C=N\Nc2nc3ccccc3[nH]2)cc(OC)c1OC	4	x	-1	9	3	99*
S=C(c1ccc(-c2ccc(Cl)cc2Cl)o1)N1CCCC1	6	3	-6	x	-12	96*
COc1cc(/C=c2\sc3nc(=O)c(-c4ccccc4)nn3c2=O)ccc1OCCC(C)C	-7	x	9	-3	40*	-4
CO[C@H]1CN(C)C(=O)c2cc(NC(=O)c3ccc(F)cc3)ccc2OC[C@H](C)N(C(=O)c2ccc(F)cc2)C[C@H]1C	x	-3	0	-12	x	x
Cc1cc2n(n1)SC(Nc1ccccc1)N2 (stereo unspecified)	-3	x	x	-8	4	9
Cc1cccc(S(=O)(=O)N2C[C@H](O)COC[C@@H]3O[C@H](CC(=O)NCc4ccncn4)CC[C@H]32)c1	x	-9	1	1	x	x
COc1ccccc1COc1ccc2c(C)c(CC(=O)O)c(=O)oc2c1C	-5	-1	-6	-36	36*	1
O=C(CCN1CCCCC1)NCC[C@H]1CC[C@H](NC(=O)C2CCCC2)[C@@H](CO)O1	x	-9	1	2	x	x
CCC(=O)N1[C@H](CO)[C@@H]2c3ccccc3N(C(=O)c3ccc4c(c3)OCO4)C[C@@H]21	x	0	-3	10	x	x
O=C1CCCN1CCCNC(=S)Nc1ccc(Cl)cc1Cl	1	5	1	-7	40*	7
COc1ccc(CN(C)C[C@@H]2Oc3c(NC(=O)C4CC4)cccc3C(=O)N([C@H](C)CO)C[C@H]2C)cc1	x	0	0	6	x	x
CCOc1ccc(Nc2nc(NCC3CCCO3)c3ccccc3n2)cc1 (stereo unspecified)	-9	-4	x	18	12	22
O=C(NC(=S)NNC(=O)c1ccccc1[N+](=O)[O-])c1ccccc1	5	x	7	27	7	96*
Cc1noc(C)c1S(=O)(=O)N(C)C[C@@H]1Oc2ccc(NS(=O)(=O)c3cccs3)cc2C(=O)N([C@H](C)CO)C[C@@H]1C	x	2	-1	2	x	x
C[C@@H]1CCCCO[C@H](CN(C)C(=O)Cc2ccccc2)[C@H](C)CN([C@H](C)CO)C(=O)c2cc(NC(=O)Nc3ccc(F)cc3)ccc2O1	x	0	0	-3	x	x
